Results filed as inconclusive are left out. Calls of active or inactive are those of the source. The call rests on the fitted dose curve; in most records, active means well fitted inhibition curve with a large enough effect; inconclusive means small, poorly fitted or top-dose-only effect; inactive means no such curve, though single readings can be large or run the other way.
Tested on: Zika virus NS2B-NS3 protease (unlinked complex)
Experiment: Primary screen GU Rhodamine qHTS for Zika virus inhibitors: Unlinked NS2B-NS3 protease assay (AID 1347159); further: nearly all actives have a fitted effect of over 60% in size
Settings: Recombinant ZIKV NS2B-NS3 protease, Rhodamine110 substrate fluorescence; series mostly up to 107 µM; activity change, negative = inhibition: at the top concentration
How it was run: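 Enzyme 25 nM in Tris-HCl pH 8.0 + 0.01% Tween 20; compounds up to 114 microM, 15 min RT dark; + Rhod110 substrate 1.5 microM; read t0 and 15 min; delta fluorescence → % inhibition → 4-parameter Hill fit.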
On the % scale 0 is the no-effect control and ±100 the full control effect.

For `CC1CCC2(C(=O)OC3OC(COC4OC(CO)C(O)C(O)C4O)C(O)C(O)C3O)CCC3(C)C(=CCC4C5(C)CCC(O)C(C)(C(=O)O)C5CCC43C)C2C1(C)O` (stereo not given), which “activity change, negative = inhibition” value is on record?
The value was -8.98% [at 32.5 µM] (inactive).

With `CC1=CC(=O)C[C@H]2[C@@H]1CC[C@@H](C)[C@]21CO[C@H](c2ccoc2)C1=O` as the compound, how does the “activity change, negative = inhibition” value read?
Its value is 17.2% (inactive).

`C[C@@H]1O[C@@H](O[C@H]2[C@H](OC(=O)C34CCC5(C)C(=CCC6C7(C)CC(O)C(O[C@@H]8O[C@H](C(=O)O)[C@@H](O)[C@H](O)[C@H]8O)C(C)(C(=O)O)C7CCC65C)C3CC(C)(C)CC4O)O[C@H](C)[C@@H](O)[C@@H]2O)[C@H](O)[C@@H](O[C@@H]2OC[C@](O)(CO)[C@H]2O[C@@H]2O[C@H](CO)[C@@H](O)[C@H](O)[C@H]2O)[C@H]1O` (stereo not given in full) was tested. Which activity change, negative = inhibition did it give?
Its activity change, negative = inhibition is 4.07% [at 19.1 µM] (inactive).

Which “activity change, negative = inhibition” value does the source give for `CCCCCCc1cccc(NC(=O)[C@H](N)CCP(=O)(O)O)c1` here?
The value was 0% [at 32.5 µM] (inactive).

Which “activity change, negative = inhibition” value does the source give for `CCC(=O)NS(=O)(=O)c1ccc(-c2c(-c3ccccc3)noc2C)cc1` here?
The value was -18.2% (inactive).

With `C[C@H]1[C@H](C)CC[C@]2(C(=O)O)CC[C@]3(C(=O)O)C(=CCC4[C@@]5(C)CC[C@H](O[C@@H]6O[C@H](C)[C@@H](O)[C@H](O)[C@H]6O)C(C)(C)C5CC[C@]43C)[C@H]12` (stereo not given in full) as the compound, how does the “activity change, negative = inhibition” value read?
The value was 14.4% [at 32.5 µM] (inactive).

Which “activity change, negative = inhibition” value does the source give for `C=C1C[C@]23C[C@H]1CC[C@H]2[C@@]12C=C[C@H](O)[C@@](C)(C(=O)O1)[C@H]2[C@@H]3C(=O)O` here?
The value was 11.2% (inactive).

Which activity change, negative = inhibition does the source give for `C[C@@H]1O[C@@H](O[C@@H]2[C@@H](O)[C@H](O[C@@H]3[C@@H](O)[C@@H](O)[C@H](O[C@H]4[C@H](OC(=O)[C@]56CCC(C)(C)C[C@H]5C5=CCC7[C@@]8(C)C[C@H](O)[C@H](O[C@@H]9O[C@H](C(=O)O)[C@@H](O)[C@H](O)[C@H]9O)[C@@](C)(CO)C8[C@H](O)C[C@@]7(C)[C@]5(C)CC6)OC[C@H](O)[C@@H]4O)O[C@H]3C)OC[C@H]2O)[C@H](O)[C@H](O)[C@H]1O` (stereo not given in full) here?
Its activity change, negative = inhibition is 20.7% [at 19.1 µM] (inactive).

Which “activity change, negative = inhibition” value does the source give for `Cc1c(N2C(=O)c3ccc(C(=O)O)cc3C2=O)c(=O)n(-c2ccccc2)n1C` here?
The value was 0% (inactive).

`Cn1c(=O)c2nc(/C=C/c3cccc(Cl)c3)n(C)c2n(C)c1=O` was tested. Which “activity change, negative = inhibition” value did it give?
The value was 0% [at 229 µM] (inactive).

`COc1cc(/C=C/C(=O)O[C@H]2[C@H](O)[C@@H](CO)O[C@@]2(CO)O[C@H]2O[C@H](COC(=O)c3ccc(O)cc3)[C@@H](O)[C@H](O)[C@H]2O)cc(OC)c1OC` was tested. Which “activity change, negative = inhibition” value did it give?
Its value is 16.9% [at 32.5 µM] (inactive).

How did the “activity change, negative = inhibition” value turn out when `C[C@@H]1C[C@H](O[C@@H]2O[C@H](CO[C@@H]3OC[C@](O)(CO)[C@H]3O)[C@@H](O)[C@H](O)[C@H]2O)CC(C)(C)[C@H]1/C=C/[C@@H](C)O` was run?
Its value is -15% [at 57.1 µM] (inactive).

How did the “activity change, negative = inhibition” value turn out when `OC[C@H]1O[C@@H](OCCc2ccc(O)cc2)[C@H](O)[C@@H](O)[C@@H]1O` was run?
Its value is 0.853% (inactive).

Which “activity change, negative = inhibition” value does the source give for `CC(C)(C)NCC(O)COc1cccc2c1CCCC2=O` (stereo not given) here?
Its value is -1.12% (inactive).

With `NS(=O)(=O)OC[C@@H]1C[C@@H](n2ccc3c(N[C@H]4CCc5ccccc54)ncnc32)C[C@@H]1O` as the compound, how does the Potency read?
The Potency was “inactive”.

For `C=C1CCC2C(C)(COC3OC(COC(=O)CC(=O)O)C(O)C(O)C3O)CCCC2(C)C1CCC1=CCOC1=O` (stereo not given), which “activity change, negative = inhibition” value is on record?
Its value is -18.2% [at 57.1 µM] (inactive).

How did the “activity change, negative = inhibition” value turn out when `CC(=O)N1c2ccccc2C2(O)CC3C(=O)NC(CC(C)C)C(=O)N3C12` (stereo not given) was run?
Its value is 8.54% (inactive).

Which “activity change, negative = inhibition” value does the source give for `CCC(C)(O)C(O)C(=O)OCc1ccc(O[C@@H]2O[C@H](CO)[C@@H](O)[C@H](O)[C@H]2O)c(OC)c1` (stereo not given in full) here?
The value was 51.9% [at 57.1 µM] (inactive).

With `COc1c2c(c(C)c3c1C(=O)OC3)OC1(C)CC(O)C3(O)C(C)(C)OC(=O)CCC3(C)C1C2` (stereo not given) as the compound, how does the “activity change, negative = inhibition” value read?
Its value is 19.4% [at 57.1 µM] (inactive).

How did the “activity change, negative = inhibition” value turn out when `CCN(c1cc(C#CCN2CCOCC2)cc(C(=O)NCc2c(C)cc(C)[nH]c2=O)c1C)C1CCC(N(C)CCOC)CC1` (stereo not given) was run?
Its value is 19.9% (inactive).

How did the “activity change, negative = inhibition” value turn out when `C[C@H]1CN(C[C@H](Cc2ccccc2)C(=O)NCC(=O)O)CC[C@@]1(C)c1cccc(O)c1` was run?
The value was -8.27% (inactive).

`C[C@H](NCc1ccc(OCc2ccccc2F)cc1)C(N)=O` was tested. Which “activity change, negative = inhibition” value did it give?
Its value is -5.36% (inactive).

How did the “activity change, negative = inhibition” value turn out when `CC(C)=CCC[C@](C)(O[C@@H]1O[C@H](CO[C@@H]2OC[C@@H](O)[C@H](O)[C@H]2O)[C@@H](O)[C@H](O)[C@H]1O)[C@H]1CC[C@]2(C)[C@@H]1[C@H](O)C[C@@H]1[C@@]3(C)CC[C@H](O[C@@H]4O[C@H](CO)[C@@H](O)[C@H](O)[C@H]4O[C@@H]4O[C@H](CO)[C@@H](O)[C@H](O)[C@H]4O)C(C)(C)[C@@H]3CC[C@]12C` was run?
The value was 34.8% [at 57.1 µM] (inactive).

Which “activity change, negative = inhibition” value does the source give for `CC[C@H]1OC(=O)[C@H](C)[C@@H](OC2C[C@@](C)(OC)[C@@H](O)[C@H](C)O2)[C@H](C)[C@@H](OC2O[C@H](C)C[C@H](NC)[C@H]2O)[C@](C)(O)C[C@@H](C)CN(C)[C@H](C)[C@@H](O)[C@]1(C)O` (stereo not given in full) here?
The value was 0% (inactive).

How did the “activity change, negative = inhibition” value turn out when `C[C@@H]1CC[C@]2(C(=O)O)CC[C@]3(C(=O)O)C(=CCC4[C@@]5(C)CC[C@H](O[C@@H]6O[C@@H](C)[C@H](O[C@@H]7O[C@H](CO)[C@@H](O)[C@H](O)[C@H]7O)[C@@H](O)[C@H]6O)C(C)(C)C5CC[C@]43C)C2[C@H]1C` (stereo not given in full) was run?
Its value is 6.11% [at 32.5 µM] (inactive).

`CCNC(=O)CCC/C=C\C[C@@H]1[C@@H](/C=C/C(O)CCc2ccccc2)[C@@H](O)C[C@@H]1O` (stereo not given in full) was tested. Which “activity change, negative = inhibition” value did it give?
The value was -9.05% (inactive).

For `N#CCc1ccc(O)cc1O[C@@H]1O[C@H](CO)[C@@H](O)[C@H](O)[C@H]1O`, which “activity change, negative = inhibition” value is on record?
The value was -18% (inactive).

`C=CCc1ccc(O[C@@H]2O[C@H](CO[C@@H]3O[C@H](CO)[C@@H](O)[C@H](O)[C@H]3O)[C@@H](O)[C@H](O)[C@H]2O)c(O)c1` was tested. Which “activity change, negative = inhibition” value did it give?
The value was 9.11% [at 57.1 µM] (inactive).

Which “activity change, negative = inhibition” value does the source give for `COC(=O)[C@@]1(C)CC[C@]2(C(=O)O[C@@H]3O[C@H](CO)[C@@H](O)[C@H](O)[C@H]3O)CC[C@]3(C)C(=CCC4[C@@]5(C)CC[C@H](O[C@@H]6O[C@H](C(=O)O)[C@@H](O)[C@H](O)[C@H]6O)C(C)(C)C5CC[C@]43C)[C@@H]2C1` (stereo not given in full) here?
The value was -9.24% [at 32.5 µM] (inactive).

Which “activity change, negative = inhibition” value does the source give for `COc1c(OC2OC(CO)C(O)C(O)C2O)ccc(O)c1C(=O)OCc1ccccc1O[C@@H]1O[C@H](CO)[C@@H](O)[C@H](O)[C@H]1O` (stereo not given in full) here?
Its value is -13.4% [at 32.5 µM] (inactive).
